Assay results published in PubChem BioAssay (NCATS).
Records with an inconclusive call do not appear. Active and inactive are the calls of the source. Calls come from the whole dose curve; as a rule, active = well fitted inhibition curve with a large enough effect; inconclusive = small, poorly fitted or top-dose-only effect; inactive = flat fitted curve, though single readings scatter.

Test system: Zika virus NS2B-NS3 protease
Test: Primary screen GU AMC qHTS for Zika virus inhibitors (AID 1347154);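 note: 0% = no-inhibitor control and -100% = no-enzyme control; nearly all actives have a fitted effect of over 70% in size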
Conditions: Zika NS2B-NS3 unlinked protease, AMC fluorogenic substrate; series mostly up to 54.1 µM; activity change, negative = inhibition: at the top concentration
How it was run: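 Unlinked Zika NS2B hydrophilic domain–NS3 protease complex at 25 nM in 10 mM Tris-HCl pH 8.0, 0.01% Tween 20, with an AMC peptide substrate. Fluorescence change (340/450 nm) over 15 min at room temperature, normalized to controls, fitted to 4-parameter Hill.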

Compound	activity change, negative = inhibition	Potency
Cc1cccc(C)c1NC(=O)CN(CC(=O)O)CC(=O)O	-5.79% (inactive)	–
CCC(=O)c1ccc(O)cc1	-6.24% (inactive)	–
NC1CCN(c2cccc(Cl)n2)CC1	–	inactive
Cc1cc(CC(=O)O)n(C)c1C(=O)c1ccc(Cl)cc1	-8.16% (inactive)	–
O=C(O)c1ccccc1-c1ccc(C(F)(F)F)cc1	2.22% (inactive)	–
NC(=O)c1ncn([C@@H]2O[C@H](CO)[C@@H](O)[C@H]2O)c1N	-4.39% (inactive)	–
COc1ccc(S(=O)(=O)Nc2nnc(CC(C)C)s2)cc1	-1.84% (inactive)	–
O=C(O)CC(O)C(=O)O (stereo not drawn)	4.13% (inactive)	–
Cc1cc(O)cc2c1O[C@](C)(CCC[C@H](C)CCC[C@H](C)CCCC(C)C)CC2	8.77% (inactive)	–
O=C1O[C@H]([C@@H](O)CO)C(O)=C1O	-4.08% (inactive)	–
CCCCC(CC)COC(=O)c1ccccc1O (stereo not drawn)	-0.395% (inactive)	–
CC(C)(C)C(=O)NCCCC(=O)O	-6.61% (inactive)	–
CC1(C)S[C@@H]2[C@H](NC(=O)Cc3ccccc3)C(=O)N2[C@H]1C(=O)O (tested in a mixture with another compound)	-0.605% (inactive)	–
